The source of these data is PubChem BioAssay (NCATS).

Structures are written as SMILES. Inconclusive results are not listed. Activity calls are given as the source filed them. The call rests on the fitted dose curve; in most records, active means well fitted inhibition curve with a large enough effect; inconclusive means small, poorly fitted or top-dose-only effect; inactive means flat fitted curve, though single readings scatter.
On the % scale 0 is the no-effect control and ±100 the full control effect.

Calcium and integrin-binding protein 1 (Homo sapiens), sequence (Q99828 whole entry, looked up): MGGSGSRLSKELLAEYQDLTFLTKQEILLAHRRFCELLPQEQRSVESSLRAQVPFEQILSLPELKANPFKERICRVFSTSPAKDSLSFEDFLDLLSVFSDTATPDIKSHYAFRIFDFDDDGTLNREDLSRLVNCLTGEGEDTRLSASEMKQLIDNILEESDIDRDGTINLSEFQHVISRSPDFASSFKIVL

This test addresses Calcium and integrin-binding protein 1 (Homo sapiens) (UniProt Q99828). Nature of the test: Primary qHTS for Identification of Calcium Integrin Binding Protein 1 (CIB1) Competitor (AID 1508620). Further: top concentration of the series differs between compounds. The conditions noted are these: CIB1-GST / FITC-alphaIIb peptide fluorescence polarization; series mostly up to 114 µM; activity change, negative = inhibition: at the top concentration. The procedure, abridged:
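Fluorescence polarization competition: GST-tagged CIB1 (1 uM final) preincubated with compound 15 min at room temperature, then FITC-labelled alphaIIb peptide (100 nM final) added. After 15 min at room temperature, polarization read at Ex 480/Em 540.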
A general note: qHTS replaces the single test concentration by a dilution series.
Consider `C=C1C(=O)OC2CC(C)=C(C(C)CCCOC(C)=O)C(OC(=O)CC(C)CC)C12` (stereo not drawn), for which the “activity change, negative = inhibition” value was -0.308% [at 57.7 µM] (inactive).

For the compound `CC(C)(CO)c1cc2cc(NC(=O)C3(c4ccc5c(c4)OC(F)(F)O5)CC3)c(F)cc2n1CC(O)CO` (stereo not drawn), the “activity change, negative = inhibition” value is -0.578% (inactive).

Regarding `CCC(C(C)O)n1ncn(-c2ccc(N3CCN(c4ccc(OCC5COC(Cn6cncn6)(c6ccc(F)cc6F)C5)cc4)CC3)cc2)c1=O` (stereo not drawn), the “activity change, negative = inhibition” value is 0.0229% (inactive).

As for `CC1(C)CCCC2(C)C1C(=O)C=C(C(=O)O)C2(O)C(=O)O` (stereo not drawn), the “activity change, negative = inhibition” value is 4.7% (inactive).

As to `O=C(O)c1cc(N(Cc2ccc(C3CCCCC3)cc2)C(=O)c2ccc(Oc3ccccc3)cc2)ccc1O`, the “activity change, negative = inhibition” value was -2.04% (inactive).

For the compound `CNC(=O)c1cc(Oc2ccc(NC(=O)c3cccc(C(F)(F)F)c3)cc2)ccn1`, the “activity change, negative = inhibition” value is 4.8% (inactive).

For the compound `Cn1cc(-c2cnn3c(N)c(Br)c(C4CCCNC4)nc23)cn1` (stereo not drawn), the “activity change, negative = inhibition” value is 3.73% (inactive).

Regarding `C#CCCCn1cc(-c2cccc3c2N[C@H](C)CC(=O)N3)cn1`, the “activity change, negative = inhibition” value is 1.88% (inactive).

For `Cc1ccc(NC(=O)c2ccc(CN3CCNCC3)cc2)cc1Nc1nccc(-c2cccnc2)n1`, the “activity change, negative = inhibition” value was -6.06% (inactive).

`COc1cc(F)c(C(C)C)cc1-c1ccc(C(F)(F)F)cc1CN1C(=O)OC(c2cc(C(F)(F)F)cc(C(F)(F)F)c2)C1C` (stereo not drawn): the “activity change, negative = inhibition” value was 2.49% (inactive).

Consider `COC(=O)N1CC2(CC2)C[C@H](C(=O)NO)[C@H]1C(=O)N1CCN(c2ccccc2)CC1`, for which the “activity change, negative = inhibition” value was -0.996% (inactive).

In the case of `CCC(C)C(=O)OC12C(OC(C)=O)C(C)C3(O)C(C=C(CO)CC4(O)C(=O)C(C)=CC43)C1C2(C)C` (stereo not drawn), the “activity change, negative = inhibition” value was 0.799% [at 57.7 µM] (inactive).

With `Cc1c(OCc2cccc(-c3ccc(C(=O)O)cc3)c2)cc2c(c1C)C(=O)C(C1CCCC1)C2` (stereo not drawn), the “activity change, negative = inhibition” value is 35.4% (inactive).

With `C=C1C(=O)O[C@@H]2C=C(COC(C)=O)CC/C=C(\CO)CC[C@@H]12`, the “activity change, negative = inhibition” value was -0.843% [at 57.7 µM] (inactive).

Consider `COc1cc(C(C)C)c(Oc2cnc(N)nc2N)cc1I`, for which the “activity change, negative = inhibition” value is 2.33% (inactive).

Regarding `CCN(CC)C(=O)c1ccc(Nc2nc(OCC3CCCCC3)c3[nH]cnc3n2)cc1`, the “activity change, negative = inhibition” value was -6.68% (inactive).

`COc1ccc(CNCc2cccc3ccccc23)cc1`: the “activity change, negative = inhibition” value was 3.27% (inactive).

With `COC1=CC(=O)C=C(C)C12Oc1c(Cl)c(OC)cc(OC)c1C2=O` (stereo not drawn), the “activity change, negative = inhibition” value was -2.22% [at 57.7 µM] (inactive).

On to `N[C@@H]1c2cccnc2[C@H](OC(=O)N2CCC(n3c(=O)[nH]c4ncccc43)CC2)CC[C@H]1c1cccc(F)c1F`, for which the “activity change, negative = inhibition” value was 1.79% (inactive).

`COc1ccc(C#Cc2ccc(C(=O)N3CCC[C@@H](CO)C3)cc2)cc1`: the “activity change, negative = inhibition” value was 1.81% (inactive).

As to `CO[C@H]1O[C@@H]2O[C@@]3(C)CCC4[C@H](C)CCC([C@H]1C)[C@]42OO3` (stereo partly drawn), the “activity change, negative = inhibition” value is -2.04% (inactive).

In the case of `O=c1cc(NCCCN[C@@H]2CCOc3c(Br)cc(Br)cc32)[nH]c2ccsc12`, the “activity change, negative = inhibition” value was 14.4% (inactive).

As to `C=C1CC[C@@H]2[C@](C)(CO)[C@H](O)CC[C@@]2(C)[C@@H]1C/C=C1/C(=O)OCC1O` (stereo partly drawn), the “activity change, negative = inhibition” value is 1.38% (inactive).

`CCC(C)C(=O)O[C@H]1[C@H](O)[C@@]2(COC(C)=O)C(CC1(C)C)C1=CCC3[C@@]4(C)CC[C@H](O[C@@H]5O[C@H](C(=O)O)[C@@H](O)[C@H](O)[C@H]5O)[C@@](C)(CO)C4CC[C@@]3(C)[C@]1(C)C[C@@H]2O` (stereo partly drawn): the “activity change, negative = inhibition” value was -5.06% [at 30.2 µM] (inactive).

For the compound `Cc1cc2c(c(=O)o1)C=C1CC[C@H]([C@H](C)Cn3cnc(=N)c4[nH]cnc43)C[C@@H]1O2`, the “activity change, negative = inhibition” value is 8.94% (inactive).

In the case of `C[C@@H](c1ccc2nccn2c1)n1nnc2ncc(-c3cnn(C)c3)nc21`, the “activity change, negative = inhibition” value was -6.02% (inactive).

As for `COc1cc(O)c2c(c1)C1OC1C[C@H](O)[C@H](O)C(=O)/C=C\C[C@H](C)OC2=O` (stereo partly drawn), the “activity change, negative = inhibition” value is -6.08% (inactive).

Take `CC1OC(OC2C(O)COC(O[C@@H]3[C@@H](O)[C@@H](O)[C@H](OC4C(OC(=O)[C@]56CCC(C)(C)CC5C5=CCC7[C@@]8(C)C[C@H](O)[C@H](OC9OC(CO)C(O)C(O)C9O)[C@@](C)(CO)C8[C@H](O)C[C@@]7(C)[C@]5(C)CC6)OCC(O)C4O)O[C@H]3C)C2O)C(O)C(O)C1O` (stereo partly drawn): the activity change, negative = inhibition is -1.65% [at 12.4 µM] (inactive).

For `CS/C=C/C(=O)O[C@@H]1CCC2=CC(=O)C(=C(C)C)C[C@]2(C)[C@H]1C`, the “activity change, negative = inhibition” value was -7.91% [at 57.7 µM] (inactive).

Turning to `C/C1=C\CCC2=CC(OC2=O)C(C)(C)/C=C/C1=O` (stereo not drawn), the “activity change, negative = inhibition” value was 0.908% (inactive).

As for `O=C(Nc1ccnc(NC(=O)C2CC2)c1)c1c(Cl)cccc1Cl`, the “activity change, negative = inhibition” value was -0.791% (inactive).

As for `C/C1=C/CCC2=CC(OC2=O)C(C)(C)/C=C/C1=O` (stereo not drawn), the “activity change, negative = inhibition” value is 3.73% (inactive).

For `C=C[C@@]12COC(=O)C(=C)[C@@H]1[C@@H](O)[C@H](C(=C)C(=O)OC)[C@@H](O)C2`, the “activity change, negative = inhibition” value is -2.36% [at 57.7 µM] (inactive).

Turning to `Cn1cc(C2=C(c3coc4ccccc34)C(=O)NC2=O)c2cc(Br)ccc21`, the “activity change, negative = inhibition” value is 5.88% (inactive).

With `COc1ccc([C@H]2Cc3cccc(O)c3C(=O)O2)cc1OC`, the “activity change, negative = inhibition” value was 2.67% (inactive).

On to `CC(C)c1c(O)ccc2c1CC[C@H]1C(C)(C)CCC[C@]21C`, for which the “activity change, negative = inhibition” value was 4.95% (inactive).

Regarding `COc1cc(CCc2ccc(OCC=C(C)C)cc2)cc(OC)c1OC`, the “activity change, negative = inhibition” value is 1.34% [at 57.7 µM] (inactive).

On to `C=C1C(=O)OC2/C=C(\COC(C)=O)CC/C=C(\C=O)CC(OC(=O)CC(C)C)C12` (stereo not drawn), for which the “activity change, negative = inhibition” value was 0.72% [at 57.7 µM] (inactive).
